Rows were chosen to be rich in hits. Some 9.3% of all compounds tested hit in one or more screens of this group.
SMN2 splice up = increases expression of the SMN2 splice variant. Potency, µM (series often up to 46.1 µM), for inactives: at the top dose activity change, positive = activation, actives largely listed as activators. 210,000 tested, 2.8% active. HEK293 SMN2-luciferase splicing reporter, luminescence, 30-36 h; further: % of control where 0% means no effect; nearly all actives have a fitted effect of over 55% in size
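qHTS luciferase splicing reporter: luminescence rises when SMN2 exon 7 is included in transfected HEK293 cells. Compound exposure lasted 30-36 h at 37C, with 4.5 mM final sodium butyrate as control, followed by a ONE-Glo read.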
NPC1 prom act = activates the NPC1 promoter | Huh7 NPC1 promoter luciferase reporter, 24 h | Potency, µM (titrated, usually from 9.22 µM), for the others: at the highest dose activation, usual class: activators | 320,000 tested, 2.4% active; further: % of control where 0% means no effect; nearly all actives have a fitted effect of over 60% in size
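Luciferase expression driven by the NPC1 promoter was measured in stably transfected Huh7 cells after a 24 h compound incubation, using a luciferase reagent and a luminescence read.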
ELG1 genotox = induces genotoxicity in HEK293T cells with luciferase-tagged ELG1; HEK293T ELG1-luciferase reporter, luminescence, 16 h; 330,000 tested, 1.3% active; Potency, µM (doses to about 46 µM), inactives show top-dose activity change, positive = activation, most hits filed as activators; further: % of control where 0% means no effect; nearly all actives have a fitted effect of over 60% in size
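Luminescence read-out: rising ELG1-luciferase signal, reflecting elevated ELG1 protein under genetic stress, flags genotoxic compounds. Cells were treated for 16 hr at 37 °C before ONE-Glo detection.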
FLuc counter = inhibits or activates purified firefly luciferase, miR-21 counter-screen. P08659. purified FLuc, Km substrates, luminescence inhibition. Potency, µM (highest dose often 57.5 µM), inactives show top-dose activity change, negative = inhibition, hits mostly inhibitors. 360,000 tested, 6.9% active. AID 588342;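 further: plate controls were vehicle for no effect and reference inhibitor for full effect; nearly all actives have a fitted effect of over 55% in size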
Target sequence (P08659 whole entry, looked up): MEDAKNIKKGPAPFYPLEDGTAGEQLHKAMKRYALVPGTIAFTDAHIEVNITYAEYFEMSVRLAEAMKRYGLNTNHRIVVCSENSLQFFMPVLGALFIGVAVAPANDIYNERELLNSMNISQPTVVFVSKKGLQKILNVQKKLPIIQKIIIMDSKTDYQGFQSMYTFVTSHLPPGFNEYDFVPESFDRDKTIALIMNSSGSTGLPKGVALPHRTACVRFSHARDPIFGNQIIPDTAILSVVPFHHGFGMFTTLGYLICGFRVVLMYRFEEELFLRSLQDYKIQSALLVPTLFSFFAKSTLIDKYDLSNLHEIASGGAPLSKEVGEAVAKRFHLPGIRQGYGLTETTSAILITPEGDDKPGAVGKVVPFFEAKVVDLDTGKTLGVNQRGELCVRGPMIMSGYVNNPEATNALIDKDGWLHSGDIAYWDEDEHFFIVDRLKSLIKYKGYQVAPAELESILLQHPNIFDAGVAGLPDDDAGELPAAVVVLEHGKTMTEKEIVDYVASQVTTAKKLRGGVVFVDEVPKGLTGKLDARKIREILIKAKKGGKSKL
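Biochemical qHTS of compounds, final roughly 60 µM downward over six points, against 10 nM purified firefly luciferase using Km concentrations of substrates (10 uM D-luciferin, 10 uM ATP) in Tris acetate pH 7.5 buffer; luminescence output.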
ELG1 DNA repair = inhibitors of ELG1-dependent DNA repair in HEK293T cells | HEK293T ELG1-luciferase reporter, luminescence, 16 h; DNA damage induced by 5-fluorouridine | Potency, µM (top dose mostly 46.1 µM), for the others: top-dose activity change, negative = inhibition, actives largely listed as inhibitors | 330,000 tested, 2.3% active; further: on the % scale 0 is the no-effect control and ±100 the full control effect; nearly all actives have a fitted effect of over 55% in size
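Overnight (16 hr) co-exposure of 2,000 cells/well to 5-fluorouridine and compound at 37 °C preceded detection. Luciferase was quantified via ONE-Glo luminescence; loss of signal denotes inhibition.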
Rab9 prom act = Rab9 promoter activation | 320,000 tested, 2.8% active | Potency, µM (top dose mostly 9.22 µM), for inactives: at the highest dose activation, negative = inhibition, hits mostly activators | Huh7 Rab9 promoter-luciferase reporter, luminescence, 24 h; further: % of control where 0% means no effect; nearly all actives have a fitted effect of over 60% in size
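Luciferase signal after 10 min detection reagent at ambient indicates Rab9 promoter upregulation; stably transfected Huh7 cells were treated 24 h with compound in DMSO at 37 °C, 5% CO2.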
Numbers without * were called inactive. The call rests on the fitted dose curve; in most records, active means well fitted curve in the direction sought with a large enough effect; inconclusive means small, poorly fitted or top-dose-only effect, or another doubt; inactive means no such curve, though single readings can be large; an effect the other way counts as inactive or inconclusive. Potency means the concentration at half of the fitted maximal effect.

For CCOC(=O)CCCSc1nc(-c2ccc3c(c2)OCO3)cc(C(F)(F)F)c1C#N the results were SMN2 splice up 2%, NPC1 prom act 0%, ELG1 genotox -1%, FLuc counter 2%, ELG1 DNA repair 9% and Rab9 prom act -3%.
Screening CC(C)n1nnc(-c2ccc(OCc3ccccc3F)cc2)n1 returned NPC1 prom act 2.8µM*, ELG1 genotox inconclusive, FLuc counter 6µM*, ELG1 DNA repair inconclusive and Rab9 prom act 1.6µM*.
For CCc1sc(C(=O)Nc2ccsc2C(=O)OC)cc1Br the results were SMN2 splice up -18%, NPC1 prom act -1%, ELG1 genotox -3%, FLuc counter inconclusive, ELG1 DNA repair -1% and Rab9 prom act 2%.
`O=C(O)CCN1C(=O)S/C(=C\c2cccnc2)C1=O` gave NPC1 prom act -1%, ELG1 genotox 1%, FLuc counter 3%, ELG1 DNA repair -3% and Rab9 prom act 3%.
`Nc1c(C(=O)Nc2ccccc2)nnn1-c1ccc2c(c1)OCCO2` gave NPC1 prom act 0.22µM*, ELG1 genotox 0.18µM*, FLuc counter 0.85µM*, ELG1 DNA repair inconclusive and Rab9 prom act 0.1µM*.
For O=C(OCC(=O)c1ccc[nH]1)C1=COCCO1 the results were NPC1 prom act -2%, ELG1 genotox 4%, FLuc counter -13%, ELG1 DNA repair inconclusive and Rab9 prom act 1%.
For COc1ccc(NS(=O)(=O)c2ccc(NC(=O)C(CCSC)NC(N)=O)cc2)cc1 (centres undefined) the results were NPC1 prom act -4%, ELG1 genotox -1%, FLuc counter 1%, ELG1 DNA repair -15% and Rab9 prom act -1%.
`COc1cc(/C=C/C(=O)c2ccc3c(c2)OCO3)cc(OC)c1OC` gave NPC1 prom act -5%, ELG1 genotox -13%, ELG1 DNA repair 16µM* and Rab9 prom act -29%.
COc1ccc(NC(=O)c2ccccc2NC(=O)C2CCCO2)cc1 (centres undefined) was read as SMN2 splice up 20µM*, NPC1 prom act 26%, ELG1 genotox inconclusive, FLuc counter -10%, ELG1 DNA repair inconclusive and Rab9 prom act inconclusive.
CCc1ccccc1NC(=O)Cn1nc(C(F)(F)F)c2c1CCCC2 was read as SMN2 splice up 1% and FLuc counter 0%.
For CC(C)(C)c1ccc(-c2nc(C#N)c(N3CCC(C(N)=O)CC3)o2)cc1 the results were NPC1 prom act -1%, ELG1 genotox 1%, FLuc counter 21µM*, ELG1 DNA repair 3% and Rab9 prom act 0%.
`COc1ccc(OCC(O)COc2ccc(C(=O)O)cc2)cc1` (centres undefined) gave SMN2 splice up 10%, NPC1 prom act 3%, ELG1 genotox 3%, FLuc counter 15µM*, ELG1 DNA repair 9% and Rab9 prom act -3%.
`c1csc(C2=Nn3c(nnc3-c3ccncc3)SC2)c1` gave SMN2 splice up -2%, NPC1 prom act 24%, ELG1 genotox -8%, FLuc counter -13%, ELG1 DNA repair 1.1µM* and Rab9 prom act 9%.
`COc1cc2nc(C3CCC3)n(N)c(=O)c2cc1OC` gave NPC1 prom act -1%, ELG1 genotox 4%, FLuc counter -2%, ELG1 DNA repair -3% and Rab9 prom act 0%.
For CCOc1ccc2oc(C(=O)NCC3CCCO3)c(C)c2c1 (centres undefined) the results were NPC1 prom act inconclusive, ELG1 genotox inconclusive, FLuc counter 15µM*, ELG1 DNA repair inconclusive and Rab9 prom act 2.8µM*.
Screening O=C(CN1C(=O)NC(Cc2c[nH]c3ccccc23)C1=O)Nc1cccc(S(=O)(=O)N2CCCC2)c1 (centres undefined) returned SMN2 splice up -5%, NPC1 prom act 4%, ELG1 genotox 3%, FLuc counter 1%, ELG1 DNA repair -2% and Rab9 prom act 0%.
For Cc1nc(NC(=O)CN2CCOCC2)sc1-c1ccccc1 the results were SMN2 splice up 8%, NPC1 prom act inconclusive, ELG1 genotox 12%, FLuc counter inconclusive, ELG1 DNA repair inconclusive and Rab9 prom act inconclusive.
Screening COc1ccccc1-c1ccc(NC2CCCCC2)nn1 returned SMN2 splice up 10µM*, NPC1 prom act inconclusive, ELG1 genotox inconclusive, FLuc counter 7.6µM*, ELG1 DNA repair inconclusive and Rab9 prom act inconclusive.
Cc1ccc(OCc2cc(C(=O)NC(C)Cc3cccnc3)no2)cc1C (centres undefined) was read as NPC1 prom act inconclusive, ELG1 genotox 15%, FLuc counter 13µM*, ELG1 DNA repair inconclusive and Rab9 prom act inconclusive.
For CCCCn1c(N)c(N(Cc2ccccc2OC)C(=O)CC2OC(=O)c3ccccc32)c(=O)[nH]c1=O (centres undefined) the results were NPC1 prom act 2%, ELG1 genotox 2%, FLuc counter -1%, ELG1 DNA repair -3% and Rab9 prom act -4%.
Screening CCOc1ccc(OCCC(=O)OCC(=O)Nc2ccc(C)c(S(=O)(=O)N3CCCCC3)c2)cc1 returned NPC1 prom act -1%, ELG1 genotox 0%, FLuc counter 11µM*, ELG1 DNA repair 3% and Rab9 prom act -1%.
For CCCNc1nc(C)c(C(C)=O)cc1C#N the results were SMN2 splice up -46%, NPC1 prom act 1%, ELG1 genotox -2%, FLuc counter 4%, ELG1 DNA repair -2% and Rab9 prom act -5%.
CCOc1cc(C(=O)OCC(=O)c2cc(C)n(CC3CCCO3)c2C)ccc1OCC(=O)N1CCOCC1 (centres undefined) was read as NPC1 prom act 12%, ELG1 genotox 3%, FLuc counter inconclusive, ELG1 DNA repair -4% and Rab9 prom act 19%.
For O=c1[nH]ncc(N/N=C/c2ccccc2)c1Cl the results were SMN2 splice up -2%, NPC1 prom act -1%, ELG1 genotox inconclusive, FLuc counter 2%, ELG1 DNA repair inconclusive and Rab9 prom act -8%.
COc1ccc(CCN2CC(C#N)=C3c4cc(OC)c(OC)cc4CCN3C2)cc1OC was read as SMN2 splice up -7%, NPC1 prom act -2%, ELG1 genotox -7%, FLuc counter 0%, ELG1 DNA repair 21µM* and Rab9 prom act -5%.
Screening CCOC(=O)C(C)N1C(=O)S/C(=C/c2ccc3c(c2)n(C)c(=O)n3C)C1=O (centres undefined) returned SMN2 splice up 8%, NPC1 prom act -6%, ELG1 genotox inconclusive, FLuc counter -1%, ELG1 DNA repair 3% and Rab9 prom act 20%.

Screens (PubChem)
